# Screens (PubChem BioAssay)
# Compounds with a hit are over-represented: about 1.9% of the library has one in this group of screens.
# MsrA inh: bovine MsrA enzyme inhibitors, primary screen, biochemical, absorbance, HTS; hit rate 0.75% among 360,000; Methionine sulfoxide reductase A (Bos taurus); inhibition, % at 15.5 µM; purified bovine MsrA, absorbance read-out; AID 651718, 2012; in the data active = inhibition above about 4.5%
# bovine MsrA act: bovine MsrA enzyme activators, primary screen, biochemical, absorbance, HTS; purified bovine MsrA, absorbance read-out; activation, % at 10.6 µM; Methionine sulfoxide reductase A (Bos taurus); hit rate 0.3% among 360,000; in the data active = activation above about 7.5%
# OPRM1-OPRD1 inv: inverse agonists of MOR-DOR heterodimerization, primary screen, cell-based, luminescence; cell-based MOR-DOR heterodimer luminescence, inverse agonism; inhibition, % at 9.3 µM; hit rate 0.21% among 340,000; AID 504357, 2011; in the data active = inhibition above about 22%, passing the limit was not always enough
# HTR5A ag: HTR5A agonists in luminescence cell assay, primary screen, counter-screen for OPRM1-OPRD1 heterodimer agonist project, full-deck HTS. 5-hydroxytryptamine receptor 5A (Homo sapiens), P47898. cell-based. activation, % at 9.3 µM. hit rate 0.61% among 340,000; in the data active = activation mostly above about 9.5%, no sharp cut-off; inactive = mostly below about 7.6%
# Target sequence (P47898 whole entry, looked up): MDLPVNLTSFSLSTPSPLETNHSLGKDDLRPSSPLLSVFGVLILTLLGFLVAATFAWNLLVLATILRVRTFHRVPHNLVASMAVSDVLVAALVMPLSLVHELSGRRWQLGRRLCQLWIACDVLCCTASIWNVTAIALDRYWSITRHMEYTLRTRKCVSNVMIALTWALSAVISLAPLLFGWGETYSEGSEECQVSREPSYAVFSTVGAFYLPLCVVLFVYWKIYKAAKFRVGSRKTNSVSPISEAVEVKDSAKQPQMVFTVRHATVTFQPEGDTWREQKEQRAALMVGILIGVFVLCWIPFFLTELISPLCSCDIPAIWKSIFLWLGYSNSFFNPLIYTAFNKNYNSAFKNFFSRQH
# HTR5A inv ctr: HTR5A inverse agonists in luminescence cell assay, primary screen, counter-screen for OPRM1-OPRD1 heterodimer inverse agonist project, full-deck HTS; HTR5A cell line, inverse agonism; inhibition, % at 9.3 µM; hit rate 0.083% among 340,000; AID 504634, 2011; in the data active = inhibition mostly above about 23%, no sharp cut-off; inactive = mostly below about 18%
# MOR-DOR ag-1: agonists of OPRM1-OPRD1 heterodimerization, primary screen, cell-based, luminescence; hit rate 0.3% among 340,000; activation, % at 9.3 µM; Mu-type opioid receptor (Homo sapiens) + Delta-type opioid receptor (Homo sapiens), …; cells; AID 504326, 2011
# MOR-DOR ag-2: OPRM1-OPRD1 heterodimerization promoters, counter-screen for HTR5A agonist project, cell-based, luminescence; shares compounds with HTR5A ag; U2OS counter-screen cells, complementation luminescence, 3 h; activation, % at 9.3 µM; hit rate 13% among 800
# HTR5A ag confirm: HTR5A agonists, retest of hits, confirmation, cell-based, luminescence. shares compounds with HTR5A ag. HTR5A agonist cell assay. activation, % at 9.3 µM. hit rate 17% among 800. AID 504915, 2011; in the data active = activation above about 17%
# A number is an active result; i = inactive; nt = no result shown. Rule as the data show it, unless noted: active = activation above about 18%; inactive = the rest.
SMILES,MsrA inh,bovine MsrA act,OPRM1-OPRD1 inv,HTR5A ag,HTR5A inv ctr,MOR-DOR ag-1,MOR-DOR ag-2,HTR5A ag confirm
CCn1c2ccccc2c2cc(NC(=O)CSc3nnc(-c4ccc(OC)cc4)n3N)ccc21,i,i,i,19,i,i,i,i
COc1ccc(OCc2n(CC(=O)OC3CC(C)CCC3C(C)C)c3ccccc3[n+]2C)cc1 (stereo not given),i,i,i,21,i,i,i,i
O=C(Nc1ccc(F)c(F)c1)C1CCN(S(=O)(=O)c2cccc3nonc23)CC1,i,i,i,17,i,i,i,i
Cc1oc(-c2ccc(Cl)cc2)nc1CN1CCC(C(=O)N2CCN(Cc3ccccc3)CC2)CC1,i,i,i,16,i,i,i,i
C=CCN(c1ccccc1)S(=O)(=O)c1cccc(C(=O)N2CCCC2)c1,i,i,i,15,i,i,47,i
Cc1ccccc1C(=O)c1cccn1CC(=O)NCc1ccc2c(c1)OCO2,i,i,i,17,i,i,i,24
O=C(OCC12CC3CC(CC(C3)C1)C2)c1ccc(NCc2cc(O)ccc2O)cc1,i,i,i,17,i,i,44,i
Cc1ccc2nc(-c3ccc(O)cc3)c(Nc3ccc4c(c3)OCCO4)n2c1,i,i,i,22,i,i,i,58
CC(=O)Nc1ccc(S(=O)(=O)NCCc2c[nH]c3ccc(C)cc23)cc1,i,i,i,27,i,i,60,i
Cc1cc(NS(=O)(=O)c2ccc(NC(=O)COc3ccc(Cl)cc3Cl)cc2)no1,i,i,i,20,i,i,i,i
COC(=O)C1=C(C)N(Cc2ccccc2)C(=NCc2cc(OC)c(OC)c(OC)c2)N[C@H]1c1ccc(Br)cc1,nt,i,i,14,i,i,i,i
O=C(NCc1ccccc1)c1ccc(F)c(F)c1,i,i,i,14,i,i,i,i
CC(C)C[C@H]1CN([C@@H](Cc2ccccc2)CN2CCC[C@H]2CN2C(=O)C(=O)NC[C@@H]2Cc2ccccc2)C(=O)C(=O)N1CC1CCCCCC1,i,nt,nt,nt,nt,nt,nt,nt
Oc1ccc(N2CCN(c3ncnc4sc(-c5ccccc5)cc34)CC2)cc1,i,i,i,26,i,i,i,i
CCCNCC1C(Oc2ccc(Cl)cc2Cl)C(=O)N1c1cccc(C)c1C (stereo not given),i,i,i,i,i,i,nt,nt
CN(CC(=O)NC1CCN(Cc2ccccc2)CC1)S(=O)(=O)c1ccc(Br)s1,i,i,i,15,i,i,i,i
Cc1cccc2nc(-c3ccccc3)c(-c3ccc(CN4CCC(n5cc(-c6ccccc6)[nH]c5=O)CC4)cc3)nc12,i,nt,nt,nt,nt,nt,nt,nt
Cc1cc(S(=O)(=O)NC(=O)[C@H]2O[C@@H](n3ccc(=O)[nH]c3=O)[C@H](O)[C@@H]2O)ccc1Br,i,nt,nt,nt,nt,nt,nt,nt
COc1ccc(S(=O)(=O)N2CCCc3nc(C)c(C)cc32)cc1,i,nt,nt,nt,nt,nt,nt,nt
COC(=O)c1cc2c(c3c4cc(F)ccc4n(S(=O)(=O)c4cccc(C)c4)c13)C(=O)N(Cc1ccc(N(C)C)cc1)C2,i,nt,nt,nt,nt,nt,nt,nt
Cc1cc(OC(C)C(=O)NCc2ccccn2)c2c(C)cc(=O)oc2c1 (stereo not given),i,i,i,i,i,i,nt,nt
CCCCOCCCNC(=O)C[C@H]1C[C@@]2(C(=O)OC)C(=C[C@H](C(C)C)O[C@@H]2C2CC2)N(Cc2ccccc2)C1=O,i,nt,nt,nt,nt,nt,nt,nt
CN(C)CCCN1c2ccccc2Sc2ccccc21,i,i,i,i,i,i,nt,nt
CON(Cc1ccccc1)S(=O)(=O)c1ccccc1Br,i,nt,nt,nt,nt,nt,nt,nt
CC(C)[C@H](NC(=O)C1CCCC1)C(=O)N1CCC[C@H]1C(=O)NCCc1ccccc1Cl,i,nt,nt,nt,nt,nt,nt,nt
SMILES,MsrA inh,bovine MsrA act,OPRM1-OPRD1 inv,HTR5A ag,HTR5A inv ctr,MOR-DOR ag-1,MOR-DOR ag-2,HTR5A ag confirm
COC(=O)C1(C(=O)OC)C/C=C\CN(S(=O)(=O)c2ccccc2[N+](=O)[O-])CC1,i,i,nt,nt,nt,nt,nt,nt
Cn1c(CN2CCCCC2)nc2cc(NC(=O)c3ccc(Cl)cc3)ccc21,i,i,i,39,i,i,i,44
Cc1ccc(C2=NN(C(=O)CCl)C(c3cccs3)C2)o1 (stereo not given),i,i,i,16,i,i,21,17
CCC1=NC(c2ccc(OC)cc2)N(O)C1(C)C (stereo not given),nt,i,i,i,i,i,nt,nt
O=C(Nc1ccc(N2CCN(C(=O)c3cccs3)CC2)cc1)c1ccc(Br)o1,i,i,i,16,i,i,i,i
Cn1cc(CN2CCC(n3nccc3NC(=O)CCCc3ccccc3)CC2)cn1,i,i,i,i,i,i,nt,nt
CCOC(=O)c1cc2sc(C)cc2n1CC(=O)NCc1ccc(F)cc1,i,i,i,20,i,i,i,i
COc1ccc(/C=N/NC(=O)c2ccc(COc3ccccc3Cl)o2)c(OC)c1C,i,i,i,22,i,i,i,i
COC(=O)N[C@H]1CC=C[C@@H]1Cc1cccc(Oc2ccccc2)c1,i,nt,nt,nt,nt,nt,nt,nt
Cc1ccc(NC(=O)Cn2c(O)c(N=NC(N)=O)c3ccccc32)cc1,i,i,i,i,i,i,nt,nt
COCc1cc(N2CCNC[C@@H]2C)ccc1N1C[C@@H](C)O[C@@H](C)C1,i,nt,nt,nt,nt,nt,nt,nt
CC(Oc1cccc(F)c1)C(=O)Nc1ccc(N2CCOCC2)cc1 (stereo not given),i,i,i,17,i,i,i,i
Cc1cc(C)c(S(=O)(=O)Nc2ccc(-c3cn4ccccc4n3)cc2)c(C)c1,i,i,i,14,i,i,i,40
COc1ccccc1C(CNC(=O)c1cccc(S(=O)(=O)Nc2ccc(C)cc2)c1)N1CCCC1 (stereo not given),i,i,i,25,i,i,i,34
Cc1ccc2nc(-c3ccccc3O)c(Nc3ccc4c(c3)OCCO4)n2c1,i,i,i,20,i,i,i,37
COc1ccc(CN(C(=O)CSc2nnc(-c3c[nH]c4ccccc34)o2)c2ccc(F)cc2)cc1OC,i,i,i,16,i,i,27,i
O=C(OCCC12CC3CC(CC(C3)C1)C2)c1ccc(NCc2cc(O)ccc2O)cc1,i,i,i,15,i,i,i,i
Cc1nn(-c2ccccc2)c(Cl)c1C(=O)NCCN(C)C,i,i,i,15,i,i,i,i
O=C1C(Cl)=C(N2CCOCC2)C(=O)N1c1cccc(C(F)(F)F)c1,i,i,i,14,i,i,i,i
O=C(Nc1ccccc1)C(Cc1ccccc1)c1ccccc1 (stereo not given),i,i,i,i,i,i,nt,nt
CCc1ccc(CCC(=O)Nc2ncc(Cc3ccccc3Cl)s2)o1,i,i,i,17,i,i,22,i
